# Hsp70 act: switches on Hsp70 transcription | AID 1203 | HeLa Hsp70 promoter luciferase reporter, luminescence; scaled: vehicle 0, proteasome-inhibitor control 100% | activation, % at 10 µM | actives 0.04% (n = 200,000);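 active means activation above the mean across all tested compounds plus 3 SD, cutoff set per campaign, cut at about 5.5% in these data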;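 further: 100% = MG132 at 30 µM as the positive control and 0% = DMSO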
# NALP1 inh: inhibitors of NALP1 inflammasome in yeast | AID 2071 | actives 0.61% (n = 280,000) | inhibition, % at 10 µM | S. cerevisiae NALP1/ASC/caspase-1 growth, X-gal OD620, 72 h; in the data active means inhibition mostly above about 24%, no sharp cut-off; inactive means mostly below about 32%
# HSF1 activator: increases HSF-1 driven luciferase reporter signal. actives 1.7% (n = 300,000). activation, % at 9 µM. NIH3T3-HGL HSF-1 luciferase reporter, MG132, 8 h; 100% = twice DMSO control signal;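 active means mean replicate activation of at least 50% with a set share of replicates each reaching 50%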;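 further: 0% = median of the neutral control wells and 100% = twice that signal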
# HSF1 inh: HSF1 inhibition; NIH3T3-HGL HSE-luciferase, MG132-induced, luminescence 8 h; active compounds read low; activity change, negative = inhibition, % at 7.5 µM (by protocol); actives 0.77% (n = 300,000);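 active means more than half of replicate wells show activity change below -50%, luminescence cut by over half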;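 further: luciferase reports HSF-1 transcriptional activity via heat shock element; 0% = median of DMSO wells and -100% = zero luminescence signal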
# HSP90 refold inh: HSP90 refolding inhibition in rabbit reticulocyte lysate. luciferase refolding luminescence, 3 h. inhibition, % at 5.6 µM. actives 0.91% (n = 290,000);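 active means inhibition above the screen-wide mean plus 3 SD, computed separately per campaign, cut at about 16% in these data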;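 further: 0% = DMSO wells and 100% = 60 µM geldanamycin wells; inhibitors lower the luminescence because luciferase stays unfolded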
# p-CIP stab down: lowers stability of the mouse p/CIP coactivator protein; Q05BA5; F442A p/CIP-EGFP cells, EGFP fluorescence, 16 h; decrease of EGFP signal, % at 10 µM; actives 0.01% (n = 290,000); AID 1984;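 active means EGFP signal decrease of at least 30% at 10 µM or well 3 SD below plate mean, unless failing retest; inactive means the rest, including hits failing retest or dose response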
# The depositor's hits bear a star; · = not tested or not shown. This is a sample that favours compounds with a hit; in the whole collection about 3.8% have one here.
SMILES,Hsp70 act,NALP1 inh,HSF1 activator,HSF1 inh,HSP90 refold inh,p-CIP stab down
Cc1cc(OC(C)C(=O)NCCCN2CCOCC2)ccc1Cl (stereo not drawn),·,8.1,15.0,0.4,1.8,-23.4
CC[n+]1c(/C=C/Nc2ccccc2)sc2ccccc21,-0.4,6.7,-1.7,1.5,-1.0,-14.1
COC(=O)c1sccc1NC(=O)/C=C\c1ccc(Cl)cc1Cl,-0.4,-11.6,·,·,7.2,-8.7
CC(C)(C)NC(=O)CCSc1nnc(-c2ccco2)o1,-0.2,17.1,21.2,-0.4,6.7,7.4
CC(=O)c1cc(CN2CCN(C(C)C)C(CCO)C2)cs1 (stereo not drawn),-0.4,9.1,21.6,8.9,1.3,-6.3
CN(C)c1ccc(C(=O)n2nnc3ccccc32)cc1,-0.1,41.0,56.1*,43.4,6.3,5.5
Cc1ccc([N+](=O)[O-])c(OCc2ncc(Cl)n2C)c1,·,21.6,19.0,8.0,0.2,9.2
CCC(C)n1c(=O)c2sccc2n2c(CCCC(=O)N3CCC(C(N)=O)CC3)nnc12 (stereo not drawn),·,14.3,15.4,-0.6,-4.4,-16.4
COc1ccccc1NC(=O)CSC1CC(=O)N(c2ccc3c(c2)OCO3)C1=O (stereo not drawn),0.1,30.6*,-19.6,-6.2,0.7,2.9
COc1ccc(OC)c2[nH]c(=O)c(CCNC(=O)Cc3cccs3)cc12,1.5,14.3,4.7,-5.9,-1.4,-7.3
Cc1nc(-c2ccc(S(=O)(=O)N3CCN(c4ccccc4)CC3)cc2)co1,·,9.5,4.9,5.0,-6.8,-8.4
Cc1cc(C)cc(N2C(=O)CN(Cc3ccccc3)C2=S)c1,·,7.7,-81.6,-77.8*,14.3,-3.7
COc1ccccc1N1CCN(/N=C/C=C/c2ccccc2[N+](=O)[O-])CC1,·,-3.4,4.8,4.4,-1.5,-11.3
CCN(CC)CCn1c(NC(=O)c2ccc(C)cc2)nc2ccccc21,·,6.2,57.0*,14.1,-3.2,-7.3
O=S(=O)(N1CCCCC1)n1nnc2ccccc21,-0.3,37.4,-63.6,-52.6*,-1.1,-7.8
Cc1ccc2nc(SCC(=O)Nc3cccc(S(N)(=O)=O)c3)[nH]c2c1,·,·,-6.1,-1.6,0.1,0.0
CCOC(=O)CN1CCC(c2cc(-c3ccc(Cl)cc3)n[nH]2)CC1,·,15.0,51.7*,8.5,-2.0,-4.6
CSc1ccc(CN2CCC(C(=O)NCc3ccc(C)cc3)CC2)cc1,-0.2,25.0*,-1.3,-4.2,3.4,-15.9
CCOC(=O)c1c(C)[nH]c(C(=O)CSc2ccccc2)c1C,0.0,27.7,58.8*,26.8,7.8,8.9
Cc1ccc(-c2cc(N)n3nc(-c4ccc(C)cc4)cc3n2)cc1,-0.2,3.4,17.7,3.5,1.8,2.0
NC(=NC1CCCCC1)c1ccc([N+](=O)[O-])cc1,0.6,44.1*,17.5,6.5,-0.3,0.5
CSc1cccc(NC(=S)N2CCC(N(C)C3CCCC3)CC2)c1,0.0,12.8,-78.7,-72.6*,-1.9,-5.6
CC(C)NC(=O)CC(c1ccccc1)c1cc(Br)ccc1O (stereo not drawn),0.7,40.5*,6.9,0.8,2.1,-1.5
O=S(=O)(c1ccc2c(c1)C(=NO)c1cc(S(=O)(=O)N3CCCCC3)ccc1-2)N1CCCCC1,0.3,-3.6,-94.1,-94.3*,0.6,60.3*
CCCCOc1ccc(C(=O)CCN2CCCCC2)cc1,-0.5,45.6*,15.2,1.3,-2.7,3.4
CCOC(=O)c1c(NC(=O)OC)sc(C(=O)N(CC)CC)c1C,-0.1,1.9,-78.2,-71.9*,3.9,-2.3
CCn1c(=O)cc(SCC(=O)N2CCN(c3ccccn3)CC2)c2ccccc21,0.0,-2.8,29.6,7.0,1.1,12.6
CCCN(CC(=O)Nc1cc(Cl)ccc1Cl)C(=O)CN1C(=O)C2CCCCC2C1=O (stereo not drawn),·,-1.8,-1.9,-4.4,1.6,-6.7
Cc1cc(C)nc(N2CCCC(C(=O)NNC(=O)c3ccncc3)C2)n1 (stereo not drawn),·,·,10.2,-7.8,1.6,8.9
O=C(NCc1ccc2c(c1)OCO2)C1CCC(CNS(=O)(=O)c2ccc(Cl)cc2)CC1 (stereo not drawn),-0.4,4.9,3.5,3.8,2.6,2.2
